Sampled rows, rich in hits. Any-hit rate of the full collection: about 2.3%.
MEKK2 WT-MEK5 – raises or lowers MEK5 binding to wildtype human MEKK2 PB1 domain; Q9Y2U5; hit rate 1.1% among 290,000; bead flow cytometry, Alexa488-MEK5 binding to MEKK2 WT; actives lie on both sides; AID 1531; binding response (% of control), % at 10 µM; in the data active means binding response below about 67% or above about 130%; inconclusive means no clear call, values can overlap the other calls; inactive means in between
UBC13 polyUb – human UBC13 polyubiquitination inhibition; hit rate 0.47% among 330,000; AID 485273; inhibition, % at 20 µM; UBC13 polyubiquitin chain formation, TR-FRET; in the data active means inhibition above about 45%, passing the limit was not always enough; inconclusive means no clear call, values can overlap the other calls
Target sequence (P61088 whole entry, looked up): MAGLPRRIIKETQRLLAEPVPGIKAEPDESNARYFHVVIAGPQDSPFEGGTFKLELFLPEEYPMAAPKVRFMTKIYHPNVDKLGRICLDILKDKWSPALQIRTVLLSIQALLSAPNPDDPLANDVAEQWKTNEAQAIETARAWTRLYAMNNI
MEKK3 PB1 HTS – modulators (inhibitors or enhancers) of MEK5 binding to human MEKK3 PB1 domain | Q99759 | bead-based flow cytometry, Alexa488-MEK5 binding to MEKK3; actives lie on both sides; 0 = blocked by unlabeled MEK5, 100 = vehicle | binding response (% of control), % at 10 µM | hit rate 1.4% among 290,000 | AID 1529;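 active means binding response more than 3 SD above or below the average of its plate-row segment, actives on both sides; inconclusive means wells at one plate position flagged as instrument error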;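 further: Alexa488 bead fluorescence after subtracting the streptavidin-only scavenger bead signal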
MEKK2 mut-MEK5 – signal of MEK5 binding to mutant human MEKK2 PB1 domain. bead flow cytometry, Alexa488-MEK5 binding to MEKK2 mutant. percent response, % at 10 µM. hit rate 0.35% among 290,000; in the data active means percent response above about 24%, passing the limit was not always enough
Casp3 UBC13 ctr – caspase-3 inhibition (UBC13 counter-screen). AID 488856. Recombinant caspase-3, Caspase-Glo 3/7 luminescence, 60 min. shares compounds with UBC13 polyUb. hit rate 4% among 1,400. inhibition, % at 20 µM;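 active means mean inhibition across replicates above about 26%, limit read from the data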;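 further: plate controls were DMSO with caspase-3 for no effect and DMSO wells lacking enzyme for full effect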
Target sequence (P42574 whole entry, looked up): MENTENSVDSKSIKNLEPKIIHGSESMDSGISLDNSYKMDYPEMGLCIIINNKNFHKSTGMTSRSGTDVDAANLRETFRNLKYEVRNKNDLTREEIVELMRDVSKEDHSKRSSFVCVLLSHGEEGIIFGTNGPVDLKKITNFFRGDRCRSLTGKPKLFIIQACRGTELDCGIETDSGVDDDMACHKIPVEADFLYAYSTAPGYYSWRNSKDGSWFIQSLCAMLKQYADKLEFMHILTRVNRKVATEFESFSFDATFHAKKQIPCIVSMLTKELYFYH
UBC13 confirm – human UBC13 polyubiquitin inhibition, confirmed; shares compounds with UBC13 polyUb; UBC13 polyubiquitination, TR-FRET, biochemical; inhibition, % at 10 µM; hit rate 68% among 1,400; in the data active means inhibition above about 45%; inconclusive means no clear call, values can overlap the other calls
Starred values were filed as active, the others as inactive; u = inconclusive; x = not tested or not shown.

SMILES | MEKK2 WT-MEK5 | UBC13 polyUb | MEKK3 PB1 HTS | MEKK2 mut-MEK5 | Casp3 UBC13 ctr | UBC13 confirm
Cc1cccc(C)c1NC(=O)C1c2cccc[n+]2CC(=O)N1Cc1cccs1 (centres undefined) | 101.0 | 4.6 | 103.0 | -8.0 | x | x
O=C(CSc1nc2ncc(Cl)cc2[nH]1)NCC(=O)Nc1ccc(F)c(F)c1F | 104.0 | -7.9 | 101.0 | -2.0 | x | x
CCN(CC)c1ccc(N=Cc2ccc(N(CC)CC)cc2O)cc1 | 98.0 | -27.6 | 97.0 | 0.0 | x | x
Cn1c(SCC(=O)c2ccc(F)cc2)ncc(C(=O)Nc2ccccc2)c1=O | x | 57.8* | x | x | 79.2* | 68.6*
Cc1ccccc1C(=O)NCC(=O)Nc1ccc(C)c(S(=O)(=O)N2CCCCCC2)c1 | 106.0 | -3.9 | 109.0 | 8.0 | x | x
CSc1ccc(S(=O)(=O)NCC(=O)OCC(=O)N(Cc2ccccc2)C(C)C)cc1[N+](=O)[O-] | x | -2.1 | x | x | x | x
C#CCOCCOCCOCCNc1nc(N2CCN(C(=O)CCCCCCCCCCNC(=O)Cn3cc(C[C@@H](C)O)nn3)CC2)nc(N2CCN(C(=O)CCCCCCCCCCNC(=O)[C@H](CCCN=C(N)N)n3cc(C[C@@H](C)CC)nn3)CC2)n1 | x | 123.8* | x | x | 2.9 | 119.0*
CCCC(=O)NCCc1nc2ccccc2n1CCC | 101.0 | -1.1 | 100.0 | 6.0 | x | x
C#CCOCCOCCOCCNc1nc(N2CCN(C(=O)CCCCCCCCCCNC(=O)[C@H]([C@@H](C)CC)n3cc(CCCCCN)nn3)CC2)nc(N2CCN(C(=O)CCCCCCCCCCNC(=O)[C@H](CO)n3cc(CCCCCN)nn3)CC2)n1 | x | 120.4* | x | x | -0.5 | 123.7*
Cc1ccc(/C=N/NC(=O)c2ccccc2OCc2cccc(Br)c2)o1 | 87.0 | 1.5 | 91.0 | -2.0 | x | x
O=C1c2cccc3cccc(c23)C(=O)N1CCc1ccccc1 | 100.0 | 51.3* | 101.0 | -12.0 | 3.3 | u
CC1=CCC2C(=O)N(c3ccc(OC(=O)c4ccco4)cc3)C(=O)C2C1 (centres undefined) | 101.0 | 4.1 | 103.0 | -1.0 | x | x
Cc1ccc(CNC(=O)CSc2ncc(C(=O)Nc3ccccc3)c(=O)n2C)cc1 | x | 54.7* | x | x | 95.0* | 62.7*
Cc1cc(SCC(=O)NC(=O)c2cccn2C)nc2ccccc12 | 84.0 | 55.8* | 87.0 | -23.0 | -1.9 | 67.5*
CCN(CC)S(=O)(=O)c1ccc(O)c(NS(=O)(=O)c2ccccc2F)c1 | 99.0 | -7.0 | 98.0 | 0.0 | x | x
CCn1cc(C(=O)OCC(=O)c2cc(C)n(-c3ccc(OC(F)F)cc3)c2C)c(=O)c2ccc(C)nc21 | 99.0 | -1.3 | 100.0 | 1.0 | x | x
COc1cccc(NC(=O)c2cnc(SCC(=O)NCc3ccc4c(c3)OCO4)n(C)c2=O)c1 | x | 56.2* | x | x | 97.5* | 49.8*
C#CCOCCOCCOCCNc1nc(N2CCN(C(=O)CCCCCCCCCCNC(=O)[C@H](CCCCN)n3cc(CCCC(=O)O)nn3)CC2)nc(N2CCN(C(=O)CCCCCCCCCCNC(=O)[C@@H]([C@H](C)O)n3cc(C)nn3)CC2)n1 | x | 54.1* | x | x | -0.8 | 31.9
COc1cc(C(=O)Nc2cccc(S(=O)(=O)N3CCCC3)c2)cc(OC)c1C | x | 75.0* | x | x | 0.3 | 69.9*
C#CCOCCOCCOCCNc1nc(N2CCN(C(=O)CCCCCCCCCCNC(=O)Cn3cc(CCCCCN)nn3)CC2)nc(N2CCN(C(=O)CCCCCCCCCCNC(=O)[C@@H](CCC(=O)O)n3cc(CCCCCN)nn3)CC2)n1 | x | 96.1* | x | x | 0.9 | 79.0*
C#CCOCCOCCOCCNc1nc(N2CCN(C(=O)[C@H](CCCN=C(N)N)n3cc(C(N)[C@@H](C)CC)nn3)CC2)nc(N2CCN(C(=O)[C@H](CCC(=O)O)n3cc([C@@H](N)CCCCN)nn3)CC2)n1 (some centres undefined) | x | 34.3 | x | x | x | x
CCNC(=O)C(=O)NCc1ccncc1 | 99.0 | 2.7 | 97.0 | 0.0 | x | x
C#CCOCCOCCOCCNc1nc(N2CCN(C(=O)[C@H](CCCCN)n3cc(CN)nn3)CC2)nc(N2CCN(C(=O)[C@H](CCCCN)n3cc([C@@H](N)[C@H](C)CC)nn3)CC2)n1 | x | 109.1* | x | x | -2.2 | 108.5*
Cc1nn(C(C)C(=O)NCc2ccccc2)c(C)c1[N+](=O)[O-] (centres undefined) | 105.0 | 7.6 | 104.0 | 3.0 | x | x
NCCCNCCCCNCCCN | x | 93.1* | x | x | -2.7 | 73.4*
SMILES | MEKK2 WT-MEK5 | UBC13 polyUb | MEKK3 PB1 HTS | MEKK2 mut-MEK5 | Casp3 UBC13 ctr | UBC13 confirm
Cc1ccc(OCCCC(=O)Nc2ccc(S(=O)(=O)N3CCOCC3)cc2)cc1 | x | 56.0* | x | x | -2.6 | 37.0
O=C1C=C(c2ccc3c(c2)oc2ccccc23)C[C@@H](c2ccc3c(c2)OCO3)C1 | x | -7.6 | x | x | x | x
COc1ccc(/C=C2\SC(=S)N(CC(=O)NC3CCS(=O)(=O)C3)C2=O)cc1 (centres undefined) | 108.0 | -21.4 | 103.0 | 9.0 | x | x
CC(C)Cn1cc(C(=O)NCCCN2CCC(C)CC2)c2c3ccccc3n(C)c2c1=O | x | 75.7* | x | x | -3.7 | 50.3*
CC(C)CC(=O)Nc1nc2ccc(S(C)(=O)=O)cc2s1 | -11.0* | -16.7 | 98.0 | 1.0 | x | x
O=[N+]([O-])c1c(-c2cn[nH]c2)n[nH]c1-c1cn[nH]c1 | 100.0 | 55.5* | 107.0 | 3.0 | 4.4 | 53.2*
Cc1cccc(/C=C2/Sc3ccc(C(=O)NCCN4CCCC4)cc3NC2=O)c1 | 183.0* | 59.5* | 105.0 | 46.0* | 2.9 | 94.0*
CN(c1ccccc1)c1ccc(/C=N/N2CCOCC2)cc1 | 105.0 | 1.7 | 102.0 | 2.0 | x | x
CCC(C)N(C)C1CCN(C(=S)Nc2cccc(SC)c2)CC1 (centres undefined) | 113.0 | 11.0 | 104.0 | 10.0 | x | x
CCCCOc1ccc(-c2cnc3ccccc3n2)cc1 | 98.0 | 53.7* | 119.0 | -1.0 | 92.9* | u
CC(=O)c1ccc(OCC(=O)Nc2ccc3c(c2)CCC3)cc1 | x | 3.5 | x | x | x | x
COc1cccc(NC(=O)CN(C)C(=O)c2cccnc2Nc2cccc(C(F)(F)F)c2)c1 | x | 46.6* | x | x | -1.2 | 34.0
COc1ccc(CC(=O)NC2CC(C)(C)NC(C)(C)C2)cc1 | 92.0 | -5.0 | 104.0 | -3.0 | x | x
CCN1CCN(c2cc(C)c3cc(NC(=S)N4CCN(c5ccc(F)cc5)CC4)ccc3n2)CC1 | 130.0 | 46.9* | 113.0 | 15.0 | 2.4 | 42.6
NC(=O)CCCn1c(C(=O)c2cc(Cl)c(N)c(Cl)c2)c2ccc(C(F)(F)F)cc2[n+]1[O-] | x | 96.6* | x | x | 1.1 | 92.8*
Cn1c(SCC(=O)NCc2ccccc2)ncc(C(=O)Nc2ccccc2)c1=O | x | 63.4* | x | x | 95.5* | 61.6*
CCN1CCN(CCCNC(=O)c2ccc3c(c2)NC(=O)/C(=C\c2cccc(C)c2)S3)CC1 | 165.0* | 55.3* | 103.0 | 19.0 | -0.3 | 65.3*
Cc1ccc(CNC(=O)C2CCCC2)cc1 | x | -4.5 | x | x | x | x
CCCCCCSc1cc(-c2nc3cc(C)ccn3c2NC2CCCCC2)ccc1OC | x | 50.8* | x | x | -1.4 | 29.8
Nc1nc(Cl)nc2ccc(Br)cc12 | 89.0 | 49.4* | 93.0 | -2.0 | -2.7 | u
C#CCOCCOCCOCCNc1nc(N2CCOCC2)nc(N2CCN(C(=O)CCCCCCCCCCNC(=O)[C@@H]([C@H](C)CC)n3cc(CCCCCN)nn3)CC2)n1 | x | 70.3* | x | x | 1.7 | 64.3*
COCCCNC(=O)CN(c1cc(Cl)ccc1OC)S(=O)(=O)c1ccc(C)c([N+](=O)[O-])c1 | 98.0 | 2.7 | 97.0 | -2.0 | x | x
